From PubChem BioAssay (NCI)
The panel holds about 83,000 compounds, 20% with a hit somewhere; the sample as a whole holds those more often.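 Cells were grown in 96-well plates and exposed to the test compound at a single concentration for 48 hours; results are reported as percent growth, with values below 10 considered active.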 A number with no mark means an inactive call. Activity calls are given as the source filed them.

Columns and labels:
Experiment in all cases: NCI-60 one-dose screen, 48 h (100 = growth as untreated, 0 = no growth, -100 = all killed)
Settings in all cases: 10 µM unless noted
[1] = tested on: T-47D breast
[2] = tested on: MDA-MB-435 melanoma
[3] = tested on: SW-620 colon
[4] = tested on: MCF7 breast
[5] = tested on: HCT-116 colon
[6] = tested on: HCC-2998 colon
[7] = tested on: KM12 colon
[8] = tested on: BT-549 breast

Row | Structure (SMILES) | growth [1] | growth [2] | growth [3] | growth [4] | growth [5] | growth [6] | growth [7] | growth [8]
1 | CC(=O)N[C@@H](CNC(=O)c1cc(NC(=O)c2cc(NC(=O)c3cc(NC(=O)c4nccn4C)cn3C)cn2C)cn1C)CC(=O)Nc1cn(C)c(C(=O)Nc2cc(C(=O)Nc3cc(C(=O)Nc4cc(C(=O)NCCCN(C)CCCNC(=O)c5cccc(C(=O)O)c5)n(C)c4)n(C)c3)n(C)c2)n1 | 41.5% | 95.5% | 90.9% | 77.8% | 43.9% | 106% | 42.6% | 
2 | O=C(Nc1ccc(-n2ccc3c(NC(=O)c4ccccc4)nccc32)cc1)c1cccc(C(F)(F)F)c1 | 58.3% | 11% | 19.2% | 24.3% | 12.8% | 44.2% | 20.4% | 
3 | Cc1cn(-c2nc3c(c(NCc4ccccc4)n2)COCC3)c2cccc(C(N)=O)c12 | 62.7% [0.5 µM] | 63.9% [0.5 µM] | 86.1% [0.5 µM] | 35.5% [0.5 µM] | 11.4% [0.5 µM] | 69.9% [0.5 µM] | 63.2% [0.5 µM] | 
4 | COc1ccc(C[C@H](N)C(=O)N[C@@H]2[C@@H](CO)OC(n3cnc4c(N(C)C)ncnc43)[C@@H]2O)cc1 (some centres undefined) | -8.69% (active) | -85.4% (active) | -67.8% (active) | -7.03% (active) | -84.6% (active) | -94.6% (active) | -85.2% (active) | 
5 | COc1ccc(-c2c(C#N)cnc(N)c2-c2nc3cc(C)c(C)cc3[nH]2)cc1 | 71.7% | -5.12% (active) | 38.4% | 50.9% | 20.7% | 1.45% (active) | 17.2% | 
6 | CC(C)CCC[C@@H](C)[C@H]1CC[C@H]2[C@@H]3CC=C4N(c5ccccc5)C(=O)CC[C@]4(C)[C@H]3CC[C@]12C | 95% | 100% | 99.8% | 89.5% | 99.2% | 102% | 105% | 
7 | COc1ccc(/C=C/C(=O)/C=C(/C=C/c2ccc(OC)c(OC)c2OC)OB(F)F)c(OC)c1OC | 50.4% |  | 8% (active) |  |  | 59.2% | 22.8% | 31.4%
8 | CCC(N)(C(=O)O)c1ccc(F)cc1 (centres undefined) | 111% | 105% | 110% | 93.5% | 91.3% | 95.4% | 105% | 
9 | Fc1ccc(/C=N/n2c(-c3cc(Cl)cc(Cl)c3Cl)nn(CNc3ccc(Cl)nn3)c2=S)cc1 | 86% | 97.9% | 112% | 98.9% | 78.1% | 107% | 97.3% | 
10 | CCn1cc(C(=O)O)c(=O)c2cc(F)c(N3CCN(CC(=O)Nc4ccc(C(C)=O)cc4)CC3)cc21 | 92% | 102% | 103% | 99.1% | 104% | 96.2% | 97.4% | 
11 | Oc1ccccc1/C=N/c1ccccn1 | 95.9% | 122% | 107% | 97.7% | 103% | -94.1% (active) | 113% | 
12 | CC(=S)Nc1ccccc1 | 100% | 99.4% | 96.8% | 95% | 104% | 105% | 106% | 
13 | COc1cccc(/C=N/C(=S)NC2(C)C3CCC(C3)C2(C)C)c1O (centres undefined) | 56.5% | 89.8% | 78.9% | 47.8% | 53.4% | 108% | 87.8% | 
14 | COc1cc(CN(c2ccc(Cl)cc2)C2OC(=O)c3ccccc32)cc(OC)c1OC (centres undefined) | 42.3% | -45% (active) | 30.8% | 31.3% | 28% | 73.8% | 31.8% | 
15 | Nc1ncnc2c1ccn2-c1cccc(NC(=O)c2cccc(C(F)(F)F)c2)c1 |  | 59% | 90.2% | 58.6% | 68.5% | 98.6% | 54% | 89.9%
16 | CCNc1cc(S(=O)(=O)O)ccc1C | 90% | 107% | 104% |  | 98.3% | 103% | 107% | 
